Laboratory results: the supplement of paper PMC8726507

test system: Plasmodium falciparum NF54-HGL (transmission to Anopheles stephensi); test: percentage of barcode signal found in uninfected mosquitoes (transmission-blocking activity); higher = stronger blocking of transmission to mosquito, active = 80 or more; settings: 10 µM; gametocyte preincubation time 24 h; readout time post-feed 8 days
Protocol: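 The mixture was fed to Anopheles stephensi in 96-well plates as blood meals tagged with DNA-barcoded Asaia bacteria. Eight days later, mosquitoes were classed infected or uninfected by luminescence (mean + 5 SD of unfed controls). Barcodes were quantified by Luminex MagPlex-TAG in the pooled uninfected and infected Asaia cultures, background-corrected, and the score is % of barcode signal in uninfected mosquitoes = 100*Iu/(Iu+Ii).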

| SMILES | percentage of barcode signal found in uninfected mosquitoes |
| --- | --- |
| CC(C)(C)c1cc(C(=O)Nc2cccnc2)cc(C(=O)Nc2cccnc2)c1 | 41.8% (inactive) |
| OCCc1ccc(Nc2nccc(-c3nnc4ccccn34)n2)cc1 | 77% (inactive) |
| Cc1ccc2cc(C3NC(=O)c4ccccc4N3)c(Cl)nc2c1 (stereo not given) | 71.8% (inactive) |
| CNC(=O)c1nn(C)c2c1C(C)(C)Cc1cnc(Nc3ccc(N4CCN(C)CC4)cc3)nc1-2 | 64% (inactive) |
| O=C(Nc1ccc(N2CCNCC2)cc1)c1ccn2ncc(-c3cccc(Cl)c3)c2n1 | 81.5% (active) |
| CCn1cnc2c(Nc3cc(F)cc(F)c3)nc(C#N)nc21 | 33.6% (inactive) |
| Nc1ncc(-c2ccc(C(F)(F)F)nc2)cc1-c1ccc(C(F)(F)F)nc1 | 1.73% (inactive) |
| O=C(Nc1nc(-c2ccccn2)cs1)C1CC1c1ccccc1F (stereo not given) | 53.8% (inactive) |
| Nc1ncnc2c1ncn2C[C@@H](O)[C@@H](O)C(=O)O | 39.9% (inactive) |
| CC(=O)NC[C@@H]1CN(c2ccc(N3CCOCC3)c(F)c2)C(=O)O1 | 4.01% (inactive) |
| Cc1nn2c(O)c3c(nc2c1-c1ccc(F)cc1)CCCC3 | 9.19% (inactive) |
| Cc1ccc2[nH]c3c(NCCN(C)C)ncnc3c2c1 | 40.6% (inactive) |
| COc1ccc(-c2onc(C(F)(F)F)c2-c2ccc(Cl)cc2)c(O)c1 | 25.2% (inactive) |
| N#Cc1ccc(-c2cnc(N)c(-c3ccc(C(N)=O)cc3)n2)cc1 | 69.6% (inactive) |
| CCCS(=O)(=O)N1CCC(CO)(Cc2ccccc2C(F)(F)F)CC1 | 39.3% (inactive) |
| COCC(C)NC(=O)CSc1ncnc2sc(-c3ccccc3)cc12 (stereo not given) | 47.4% (inactive) |
| Clc1ccc(CCNc2cc(-c3ccccc3)nc3ncnn23)cc1 | -1.04% (inactive) |
| Nc1nc(N)c2c3c(sc2n1)CN(Cc1ccccc1)CC3 | 11.7% (inactive) |
| CC(=O)Oc1ccccc1C(=O)Nc1ncc([N+](=O)[O-])s1 | 8.87% (inactive) |

same assay, conditions: 20 µM; gametocyte preincubation time 24 h; readout time post-feed 8 days

| SMILES | percentage of barcode signal found in uninfected mosquitoes |
| --- | --- |
| CO[C@H]1/C=C/O[C@@]2(C)Oc3c(C)c(O)c4c(O)c(/c(=C/NN5CCN(C)CC5)c(O)c4c3C2=O)=N\C(=O)/C(C)=C\C=C/[C@H](C)[C@H](O)[C@@H](C)[C@@H](O)[C@@H](C)[C@H](OC(C)=O)[C@@H]1C | 20.2% (inactive) |
| CC(=O)N1CCN(c2ccc(Oc3ccc(Cl)cc3O)cc2)CC1 | 23.4% (inactive) |
| NCCN(C(=O)c1ccc(Cl)cc1Cl)c1ccc(OCc2ccc(Cl)cc2)cc1 | 65.8% (inactive) |
| C[C@H](c1ccc2c(c1)CCCC2)N(C)c1ncc2c(N)nc(N)nc2n1 | 0.379% (inactive) |
| CN1CCN(S(=O)(=O)c2ccc(-c3ccc4c(Nc5ccc6nn[nH]c6c5)ccnc4c3)cc2)CC1 | 3.18% (inactive) |
| O=C([C@@H](c1ccc(Cl)cc1)c1cccnc1)N1CCN(c2ccc(C(F)(F)F)cc2)CC1 | -0.981% (inactive) |
| NC(=O)c1cc(-c2ccsc2)ccc1OCCOc1ccccc1 | 12.1% (inactive) |
| CC(=O)NCC1CN(c2ccc(-c3ccc(CO)cc3)c(F)c2)C(=O)O1 (stereo not given) | 30.3% (inactive) |
| Nc1ccc2ncnc(Nc3ccc(OCc4cccc(F)c4)c(Cl)c3)c2c1 | 17.8% (inactive) |
| Cc1ccccc1C(=O)N1N=C(Nc2ccccc2)SC1(C)C | -0.332% (inactive) |
| Cc1ccc2nc(C)c(-c3ccn(Cc4ccccc4)n3)n2c1 | 71.6% (inactive) |
| CCCCCCCCCCCCCCCCOP(=O)([O-])OCC[N+](C)(C)C | -0.352% (inactive) |
| O=C(Nc1cccc(Cl)c1)c1cnc(N2CCN(c3ccncc3)CC2)c(Cl)c1 | 56% (inactive) |
| c1ccc(C[C@@H]2CN(c3nccc(Oc4ccc(-n5ccnc5)cc4)n3)CCN2)cc1 | 35.3% (inactive) |
| COc1ccc(N(CCc2cccc(C)n2)C(C)=O)cc1 | 0.592% (inactive) |
| Cc1cc(C)n(-c2ccc(NC(=O)C3CCN(Cc4cnc(C)s4)CC3)cc2)n1 | 1.19% (inactive) |
| c1ccc2c(c1)CN(CC1CC1)CC1(CCN(Cc3c[nH]c4cnccc34)CC1)O2 | 30.7% (inactive) |
| OCc1ccc(-c2cncc(Nc3cccc(Cl)c3)c2)cc1 | 4.28% (inactive) |
| O=C(OCc1ccccc1)N1CCC(c2cc(-c3ccncc3)c(-c3ccc(F)cc3)[nH]2)CC1 | 16.8% (inactive) |
| COc1ccc(-c2nn(C(C)C)c3ncnc(N)c23)cc1OC | 95.5% (active) |
| NC(=O)c1cc(Br)ccc1OCCOc1ccccc1 | 0.0693% (inactive) |
